The record followed here is PubChem BioAssay (NCATS).

The structures appear in SMILES notation. Results filed as inconclusive are left out. Unmarked numbers belong to inactive results. Calls of active or inactive are those of the source. The call rests on the fitted dose curve; tested in HEK293 reporter line.
On the % scale 0 is the no-effect control and ±100 the full control effect; potency means the concentration at half of the fitted maximal effect.

The assay can be described thus: qHTS for Inhibitors of the Functional Ribonucleoprotein Complex (vRNP) of Lassa (LASV) Arenavirus: LASV Primary Screen - GLuc reporter signal (AID 1347082). Further: nearly all actives have a fitted effect of over 60% in size. To be noted: LASV minigenome vRNP, Gaussia luciferase reporter; series mostly up to 57.5 µM; activity change, negative = inhibition: at the top concentration. (In qHTS, concentration-response curves come from the screen itself.)
For `C=C1C(=O)OC2C1C(OC(=O)C(C)=CC)CC(=C)C1C(O)C3OC3(C)C21O` (stereo not given), the “activity change, negative = inhibition” value is -36%. Same read-out and setting: the figure for `CC/C=C\CC1=C(C)CCC1=O` is -21% [at 115 µM]; for `COC(=O)c1cc2c([nH]c3ccccc32)c(C)n1` it is -10.3%.

Take `O=C1c2cc(CO)cc(O)c2C(=O)c2c(O[C@@H]3OC(CO)[C@@H](O)[C@@H](O)[C@@H]3O)cccc21` (stereo not given in full): the “activity change, negative = inhibition” value is 4.14%. `Cc1coc2c1C(=O)C(=O)c1c-2ccc2c(C)cccc12`: the “activity change, negative = inhibition” value is -7.76%. With `CCNC(=O)CCCC=CC[C@@H]1[C@H](C=CC(O)CCc2ccccc2)[C@@H](O)C[C@@H]1O` (stereo not given in full), the “activity change, negative = inhibition” value was -2.45%.

In the case of `CC1(C)CC(=O)c2cc(O)ccc2O1`, the “activity change, negative = inhibition” value was 1.65%.

Take `CC(=O)OC[C@]1(OC(C)=O)C[C@@]23CC[C@H]4[C@@](C)(CCC[C@@]4(C)C(=O)O)[C@@H]2CC[C@@H]1C3`: the “activity change, negative = inhibition” value is 4.9%. On to `COC(=O)/C=C\C(=O)O`, for which the “activity change, negative = inhibition” value is 4.59% [at 115 µM]. On the same count and under the same terms, the same measure for `CC(C)CCCC(=O)O`: 2.56% [at 115 µM]; for `C[C@@H](O)CCC[C@H](O)/C=C/[C@H]1[C@H](O)CC(=O)[C@@H]1C/C=C\CCCC(=O)O`: -72.5% [at 5.82 µM]. Still for that read-out and setting: the same measure for `C=C(C)C(COc1c2occc2cc2ccc(=O)oc12)OC(C)(C)C(O)COc1c2occc2cc2ccc(=O)oc12` (stereo not given): 8.42%. In the case of `CC/C=C\CCOC(C)OCC` (stereo not given), the “activity change, negative = inhibition” value was -0.366% [at 115 µM]. In the case of `NCCC(=O)c1ccccc1N`, the “activity change, negative = inhibition” value was -4.69%.

Turning to `COc1cc(=O)n(C)c2c(O)cccc12`, the “activity change, negative = inhibition” value is 1.86%. As to `CC(C)=CCOc1c2ccoc2c(OCC=C(C)C)c2oc(=O)ccc12`, the “activity change, negative = inhibition” value was 2.31%. `CCNC(=O)Nc1ccc(-c2nc3c(c(N4CCOC[C@H]4C)n2)CCN(C2COC2)C3)cc1`: the Potency was 1930 nM (active). For the compound `CC(=NNC(=S)N1CCC1)c1ccccn1`, the Potency is 27.3 nM (active).

Consider `COc1cc2c(c3oc(-c4ccccc4)cc(=O)c13)C=CC(C)(C)O2`, for which the “activity change, negative = inhibition” value was -12.8%. The same measure, in the same setting: the same measure for `CC(C)(O)C1CC[C@@]2(C)C3CCC4[C@@]5(C)CCCC(C)(C)C5C(O)C[C@]4(C)[C@]3(C)CC[C@@H]12` (stereo not given in full): 1.12%; for `CC1(C)CCC[C@@]2(C)CC=C(C(=O)O)[C@@H]3C[C@]312`: -2.34%. Same read-out and setting: the figure for `CC(C)(O)Cc1ccccc1` is 16.3% [at 115 µM]; for `CO[C@H]1C=CO[C@@]2(C)Oc3c(C)c(O)c4c(O)c(c5c(c4c3C2=O)NC2(CCN(CC(C)C)CC2)N=5)=NC(=O)C(C)=CC=C[C@H](C)[C@H](O)[C@@H](C)[C@@H](O)[C@@H](C)[C@H](OC(C)=O)[C@H]1C` it is -7.59%. The same measure, in the same setting: the figure for `CC(=O)Oc1ccc2c(C)cc(=O)oc2c1` is -17.4%; for `CC1CC[C@@]2(OC1)O[C@H]1CC3[C@@H]4C[C@@H](O)[C@@]5(O)C[C@@H](O)[C@H](O)C[C@]5(C)[C@H]4CC[C@]3(C)[C@H]1[C@@H]2C` (stereo not given in full) it is -0.366%. For the compound `CCCCCOC(=O)CCC`, the “activity change, negative = inhibition” value is 7.15% [at 115 µM]. The same measure, in the same setting: the figure for `O=C1O[C@@H](c2ccc(O)cc2)Cc2cccc(O)c21` is 13%; for `C/C=C/c1cc(OC)c2c(c1)[C@H](C)[C@@H](c1ccc(O)c(OC)c1)O2` it is 1.02%. Still for that read-out and setting: the same measure for `c1ccc(-c2ccc3ccccc3n2)cc1`: -6.04%; for `CCCC1CCOC(C)S1` (stereo not given): 1.12% [at 115 µM]. Same read-out and setting: the same measure for `CC12CCC(=O)C=C1CCC1C2C(O)CC2(C)C(O)CCC12` (stereo not given): 7.66%; for `COc1ccc(-c2oc3ccccc3c(=O)c2O)cc1`: 3.16%. In the case of `CCCCCCCOC(C)=O`, the “activity change, negative = inhibition” value is 2.14% [at 115 µM]. The same measure, in the same setting: the same measure for `CC(=O)OC1c2c(ccc3ccc(=O)oc23)OC(C)(C)C1OC(=O)CC(C)C` (stereo not given): 2.99%. Same read-out and setting: the figure for `CC1(C)C2=CCCC(C)(C)[C@]23CC[C@H]1C3` is -18.7% [at 115 µM]. Same read-out and setting: the figure for `CC1CC2CCCC(O)=C2C(=O)O1` (stereo not given) is 18%; for `O=C(c1ccccc1)N1CCCCC1` it is 0.375%. As for `CC1(C)O[C@@H]2C[C@@H]3[C@H]4C[C@@H](F)C5=CC(=O)C=C[C@]5(C)[C@@]4(F)[C@@H](O)C[C@]3(C)[C@]2(C(=O)CO)O1`, the “activity change, negative = inhibition” value was 19.6%. Consider `CC/C=C\CCCCO`, for which the “activity change, negative = inhibition” value was 5.5% [at 115 µM]. On the same count and under the same terms, the same measure for `CCCCCCCCCCCCCCCCCCOS(=O)(=O)O`: -3.81% [at 115 µM].
